According to ChEMBL document CHEMBL3988442, “University of Dundee, Small-Polar-MMV Screening Library” (2021):

How the values were obtained:
[1] = target: T1, Aspartate--tRNA(Asp/Asn) ligase (Mycobacterium tuberculosis (strain ATCC 25618 / H37Rv)) (UniProt P9WFW3); assay: Assay for Asp RNA synthetase-1 from Mycobacterium tuberculosis; assay type: functional; design: scale not given: direction of the effect not stated beside the values; conditions: 30 µM; further: in the data most compounds retested in dose-response had high values
T1 sequence (whole entry): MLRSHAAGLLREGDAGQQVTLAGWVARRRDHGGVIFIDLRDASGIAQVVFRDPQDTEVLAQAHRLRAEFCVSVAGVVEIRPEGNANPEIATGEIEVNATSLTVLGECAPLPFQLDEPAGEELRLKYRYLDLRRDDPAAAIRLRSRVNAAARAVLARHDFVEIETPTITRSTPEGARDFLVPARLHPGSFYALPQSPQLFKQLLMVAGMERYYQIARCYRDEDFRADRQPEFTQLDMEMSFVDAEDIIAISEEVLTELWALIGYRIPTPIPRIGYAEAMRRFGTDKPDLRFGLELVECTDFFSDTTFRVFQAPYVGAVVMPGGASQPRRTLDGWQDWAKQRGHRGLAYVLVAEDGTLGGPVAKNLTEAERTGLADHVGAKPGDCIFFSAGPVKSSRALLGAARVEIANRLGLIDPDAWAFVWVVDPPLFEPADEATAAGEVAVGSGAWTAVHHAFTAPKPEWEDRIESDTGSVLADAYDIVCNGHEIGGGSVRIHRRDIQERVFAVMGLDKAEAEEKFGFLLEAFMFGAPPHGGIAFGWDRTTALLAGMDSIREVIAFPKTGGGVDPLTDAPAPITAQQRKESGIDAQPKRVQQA

[2] = target: Shiga toxin 2 (Escherichia coli O157:H7) (UniProt P09385+P09386); assay: E. coli 0.157:H7 Shiga Toxin SOP - stx2 screening assay; assay type: functional; design: scale not given: direction of the effect not stated beside the values; conditions: 30 µM

SMILES	Percent Effect [1]	Percent Effect [2]
CC(C)COCC(NC(=O)c1cc[nH]n1)c1ccco1 (centres undefined)	7.45%	9.69%
Cc1cc(C)nc(CCNC(=O)[C@H]2CNC[C@@H](C(=O)N3CCCC3)C2)n1	-2.14%	-37.4%
Cc1cc2n(n1)CC(CNCc1cnn(-c3ccccc3)c1)CN2 (centres undefined)	-1.15%	7.05%
Cc1noc(C)c1CC(=O)OCC(=O)N1CCc2sccc2C1	6.42%	-7.79%
CNC(=O)CN1CCC(NC(=O)N(C)Cc2cc(C)on2)CC1	-6.28%	19%
O=C1NCCCCC1Sc1nnc(C2CC2)n1C1CC1 (centres undefined)	-6.09%	3.62%
Cc1csc(N2CCN(Cc3cnc(C)s3)CC2C)n1 (centres undefined)	3.68%	13.7%
Cc1cc(C)c(CNC(=O)N(C)Cc2sccc2C)c(=O)[nH]1	2.05%	33.8%
Cc1cc2c(=O)n3c(nc2s1)CCN(C(=O)c1cnn(C)c1C)CC3	0.849%	5.44%
Cc1ccc(CN2Cc3c(C(=O)N(C)C)nn(C)c3C2)s1	1.3%	-23.6%
COCCC(=O)N1CCC2(COCc3cnc(-c4ccccc4)nc32)C1 (centres undefined)	-4.87%	-3.09%
Cc1cc(=O)n2ncnc2n1CC(O)c1cc(F)ccc1F (centres undefined)	3.44%	1.57%
CC(C)n1ccc(-c2cc(C(=O)N3CCCC3)c3ccccn23)n1	2.64%	-41.4%
Cc1ncsc1C(=O)NC1CCN(CC(=O)N(C)c2ccccc2)CC1	-3.57%	34%
O=C(COCc1nc(-c2ccncc2)no1)N1CCCC1	15.3%	-21.3%
CC(=O)N1CC[C@H]2OCC[C@@]2(C(=O)NCc2ccco2)C1	0.379%	-17.2%
CC1CCN(c2ncc3c(n2)CN(c2ccccc2)C3=O)CC1	3.06%	-36.5%
